The source of these data is PubChem BioAssay (NCI).

Test [1] is described as follows: NCI Yeast Anticancer Drug Screen. Data for the rad50 strain (AID 155).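 Further: 0% = growth of vehicle-only cultures of the same strain.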 The following applies: S. cerevisiae rad50 strain growth inhibition, hits give high values. The procedure, abridged: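 DNA repair mutant yeast, compound exposure, growth read-out; inhibition is taken relative to vehicle.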
Test [2] in a line: NCI Yeast Anticancer Drug Screen. Data for the mec2-1 strain (AID 157). The note with it: S. cerevisiae mec2-1 strain, hits give high values. The procedure, abridged:
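Cells of the genetically defined mec2-1 yeast strain are incubated with test compound. Inhibition of growth is calculated against vehicle-treated controls.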

Test [3] in a line: NCI Yeast Anticancer Drug Screen. Data for the sgs1 mgt1 strain (AID 161).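 Further: 0% = growth of cultures given vehicle only.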 The note with it: S. cerevisiae sgs1 mgt1 strain, hits give high values. An outline of the steps: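 Test agents were incubated with a DNA-repair-mutant yeast strain. Growth was then read and compared against vehicle-treated controls.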
Test [4] is described as follows: NCI Yeast Anticancer Drug Screen. Data for the cln2 rad14 strain (AID 165).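 Further: 0% = growth equal to vehicle treated cultures.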 The note with it: S. cerevisiae cln2 rad14 strain, hits give high values. The procedure, abridged: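 The screen exposed genetically defined yeast (cln2 rad14) to test compounds and scored growth inhibition relative to vehicle-treated controls.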
Test [5] in a line: NCI Yeast Anticancer Drug Screen. Data for the bub3 strain (AID 167). The following applies: S. cerevisiae bub3 mutant strain, hits give high values. The procedure, abridged: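 In this screen, a yeast mutant lacking normal mitotic checkpoint function is challenged with compound. Relative growth versus vehicle gives the inhibition value.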
The nature of test [6]: NCI Yeast Anticancer Drug Screen. Data for the mlh1 rad18 strain (AID 175). The following applies: S. cerevisiae mlh1 rad18 strain growth inhibition, hits give high values. An outline of the steps: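 Compound-treated yeast growth, normalised to vehicle controls. Strain bears defined DNA repair mutations.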
The mark [7] stands for this setting: at 5.0 µM (retest, dose inferred, filed as 0.5).
Where [8] appears, read: at 50.0 µM (retest, dose inferred, filed as 5.0).

The structures appear in SMILES notation. This is part of a sample that, as a whole, favours compounds with a hit. Of some 79,000 tested, about 15% had one in any assay. A number with no mark means an inactive call. Activity calls are given as the source filed them. No stated cut-off is given here; in the data, active means growth inhibition above about 70%; inactive means the rest.

Take `CCCNCC/C=C/[Si](C)(C)C`: the growth inhibition in test [1] (setting [7]) is -17%; in test [1] (setting [8]), 99% (active); in test [1] (at 50.0 µM), 98.7% (active); in test [2] (setting [7]) it was -9%; in test [2] (setting [8]), 99% (active); in test [2] (at 50.0 µM), 96.5% (active). Further, the growth inhibition in test [3] (setting [7]) was -3%; in test [3] (setting [8]), 99% (active); in test [3] (at 50.0 µM), 97.6% (active); in test [4] (setting [7]), 4%; in test [4] (setting [8]), 99% (active); in test [4] (at 50.0 µM), 98.5% (active). The growth inhibition in test [5] (setting [7]) was -2%; in test [5] (setting [8]) it was 99% (active); in test [5] (at 50.0 µM), 98.8% (active); in test [6] (setting [7]), 10%; in test [6] (setting [8]), 99% (active); in test [6] (at 50.0 µM) it was 98.8% (active).
Consider `COC1OC(CI)C(OC(c2ccccc2)(c2ccccc2)c2ccccc2)C(OC(c2ccccc2)(c2ccccc2)c2ccccc2)C1OC(c1ccccc1)(c1ccccc1)c1ccccc1` (stereo not given), for which the growth inhibition was -14% in test [1] (setting [7]); -6% in test [1] (setting [8]); 96.4% (active) in test [1] (at 50.0 µM); -17% in test [2] (setting [7]); -22% in test [2] (setting [8]); 98.5% (active) in test [2] (at 50.0 µM). For the same molecule, the growth inhibition is -8% in test [3] (setting [7]); -18% in test [3] (setting [8]); 94.5% (active) in test [3] (at 50.0 µM); -10% in test [4] (setting [7]); 14% in test [4] (setting [8]); 97.8% (active) in test [4] (at 50.0 µM). Besides, the growth inhibition in test [5] (setting [7]) was 1%; in test [5] (setting [8]), -13%; in test [5] (at 50.0 µM), 97% (active); in test [6] (setting [7]), -17%; in test [6] (setting [8]), 11%; in test [6] (at 50.0 µM) it was 95.9% (active).
`O=C1/C(=C/N2CCN(c3ccccc3)CC2)Cc2c(Cl)cccc21`: the growth inhibition in test [1] (setting [7]) was 13%; in test [1] (setting [8]), -2%; in test [1] (at 50.0 µM), 77.3% (active); in test [2] (setting [7]), 7%; in test [2] (setting [8]) it was 91% (active); in test [2] (at 50.0 µM), 98.2% (active). Also, the growth inhibition in test [3] (setting [7]) was 7%; in test [3] (setting [8]) it was 4%; in test [3] (at 50.0 µM), 64.3%; in test [4] (setting [7]), 64%; in test [4] (setting [8]), 35%; in test [4] (at 50.0 µM), 93.8% (active). Besides, the growth inhibition in test [5] (setting [7]) is -9%; in test [5] (setting [8]) it was 33%; in test [5] (at 50.0 µM), 94.3% (active); in test [6] (setting [7]), 6%; in test [6] (setting [8]), 41%; in test [6] (at 50.0 µM) it was 98.2% (active).
Turning to `CCc1nc(N)nc(N)c1-c1ccc(N2CCCCC2)c([N+](=O)[O-])c1`, the growth inhibition in test [1] (setting [7]) was 3%; in test [1] (setting [8]) it was 8%; in test [1] (at 50.0 µM) it was 31.3%; in test [2] (setting [7]), 6%; in test [2] (setting [8]), 4%; in test [2] (at 50.0 µM), 56.8%. Also, the growth inhibition in test [3] (setting [7]) is 1%; in test [3] (setting [8]), 3%; in test [3] (at 50.0 µM), 13.3%; in test [4] (setting [7]), -6%; in test [4] (setting [8]), 6%; in test [4] (at 50.0 µM) it was 72.2% (active). Moreover, the growth inhibition in test [5] (setting [7]) was -1%; in test [5] (setting [8]), -2%; in test [5] (at 50.0 µM), 91.7% (active); in test [6] (setting [7]), -1%; in test [6] (setting [8]) it was 0%; in test [6] (at 50.0 µM) it was 51%.
For `O=c1c(O)c(-c2ccc(Cl)cc2)oc2cc(O)ccc12`, the growth inhibition in test [1] (setting [7]) was 4%; in test [1] (setting [8]), 52%; in test [1] (at 50.0 µM), 88.7% (active); in test [2] (setting [7]), 2%; in test [2] (setting [8]) it was 86% (active); in test [2] (at 50.0 µM), 77.7% (active). Besides, the growth inhibition in test [3] (setting [7]) is 1%; in test [3] (setting [8]), 54%; in test [3] (at 50.0 µM) it was 89.7% (active); in test [4] (setting [7]), -7%; in test [4] (setting [8]), -2%; in test [4] (at 50.0 µM), -9.3%. Also, the growth inhibition was 3% in test [5] (setting [7]); 51% in test [5] (setting [8]); 59.5% in test [5] (at 50.0 µM); 7% in test [6] (setting [7]); 50% in test [6] (setting [8]); 91.5% (active) in test [6] (at 50.0 µM).
`C[C@]12C/C(=C/C(F)(F)F)C(=O)C[C@@H]1CC[C@@H]1[C@@H]2CC[C@]2(C)[C@@H](C(=O)O)CC[C@@H]12`: the growth inhibition in test [1] (setting [7]) is 32%; in test [1] (setting [8]), 91% (active); in test [1] (at 50.0 µM), 31.5%; in test [2] (setting [7]) it was 92% (active); in test [2] (setting [8]), 97% (active); in test [2] (at 50.0 µM), 39.4%. The growth inhibition is 87% (active) in test [3] (setting [7]); 95% (active) in test [3] (setting [8]); 72.1% (active) in test [3] (at 50.0 µM); 24% in test [4] (setting [7]); 87% (active) in test [4] (setting [8]); 55.7% in test [4] (at 50.0 µM). For the same molecule, the growth inhibition is 89% (active) in test [5] (setting [7]); 95% (active) in test [5] (setting [8]); 26.1% in test [5] (at 50.0 µM); 93% (active) in test [6] (setting [7]); 96% (active) in test [6] (setting [8]); 48.4% in test [6] (at 50.0 µM).
Take `COc1ccc2c3c(c4cc(OC)c(OC)cc4c2c1)CN1CCC[C@H]1[C@@H]3O`: the growth inhibition was 19% in test [1] (setting [7]); 99% (active) in test [1] (setting [8]); 89.4% (active) in test [1] (at 50.0 µM); 7% in test [2] (setting [7]); 99% (active) in test [2] (setting [8]); 90.6% (active) in test [2] (at 50.0 µM). Further, the growth inhibition in test [3] (setting [7]) was 97% (active); in test [3] (setting [8]), 98% (active); in test [3] (at 50.0 µM) it was 91.1% (active); in test [4] (setting [7]), 90% (active); in test [4] (setting [8]), 97% (active); in test [4] (at 50.0 µM), 88.2% (active). For the same molecule, the growth inhibition in test [5] (setting [7]) was 95% (active); in test [5] (setting [8]) it was 98% (active); in test [5] (at 50.0 µM), 89.7% (active); in test [6] (setting [7]), 98% (active); in test [6] (setting [8]) it was 97% (active); in test [6] (at 50.0 µM), 89.2% (active).
As for `O=C1c2ccccc2-c2cc([N+](=O)[O-])c([N+](=O)[O-])cc21`, the growth inhibition is 16% in test [1] (setting [7]); 99% (active) in test [1] (setting [8]); 93.2% (active) in test [1] (at 50.0 µM); 19% in test [2] (setting [7]); 45% in test [2] (setting [8]); 98.6% (active) in test [2] (at 50.0 µM). Moreover, the growth inhibition in test [3] (setting [7]) was 21%; in test [3] (setting [8]), 99% (active); in test [3] (at 50.0 µM), 96% (active); in test [4] (setting [7]), -15%; in test [4] (setting [8]), 90% (active); in test [4] (at 50.0 µM), 90% (active). Also, the growth inhibition was 7% in test [5] (setting [7]); 99% (active) in test [5] (setting [8]); 98.7% (active) in test [5] (at 50.0 µM); 5% in test [6] (setting [7]); 98% (active) in test [6] (setting [8]); 98.3% (active) in test [6] (at 50.0 µM).
For the molecule `CCc1c(-c2ccccc2)c(CN2CCCCC2)c2ccccn12`, the growth inhibition is 6% in test [1] (setting [7]); 3% in test [1] (setting [8]); -1.4% in test [1] (at 50.0 µM); 13% in test [2] (setting [7]); 13% in test [2] (setting [8]); -4.85% in test [2] (at 50.0 µM). Besides, the growth inhibition in test [3] (setting [7]) is 0%; in test [3] (setting [8]), 37%; in test [3] (at 50.0 µM), 88.2% (active); in test [4] (setting [7]), -6%; in test [4] (setting [8]), 26%; in test [4] (at 50.0 µM), -20%. Besides, the growth inhibition in test [5] (setting [7]) was -4%; in test [5] (setting [8]), 26%; in test [5] (at 50.0 µM) it was -5.5%; in test [6] (setting [7]), -12%; in test [6] (setting [8]), 5%; in test [6] (at 50.0 µM) it was 21.9%.
For `Cc1cc(C2C(O)C(c3cc(C)on3)C2(C)O)no1` (stereo not given), the growth inhibition in test [1] (setting [7]) was 0%; in test [1] (setting [8]), 0%; in test [1] (at 50.0 µM), 72.2% (active); in test [2] (setting [7]), -12%; in test [2] (setting [8]), 13%; in test [2] (at 50.0 µM), 38.5%. The growth inhibition in test [3] (setting [7]) was 3%; in test [3] (setting [8]), 5%; in test [3] (at 50.0 µM), 62.6%; in test [4] (setting [7]), -2%; in test [4] (setting [8]), -7%; in test [4] (at 50.0 µM), -24.1%. For the same molecule, the growth inhibition in test [5] (setting [7]) was 2%; in test [5] (setting [8]), -1%; in test [5] (at 50.0 µM), 8.1%; in test [6] (setting [7]), 16%; in test [6] (setting [8]), 17%; in test [6] (at 50.0 µM) it was 50.2%.
